The text below walks through data of PubChem BioAssay AID602193 (The Scripps Research Institute Molecular Screening Center, 2012).

About 410 (26%) of roughly 1,600 compounds were called active. A selection follows. Values without a mark were called inactive.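 How the source made its calls: active means mean inhibition over triplicates above the low-control well mean plus 3 SD, set per campaign (cut at about 13% in these data); inactive means the rest.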

The experiment is described as follows: forskolin-stimulated cAMP inhibition in U2OS – cell-based, TR-FRET, triplicate, counter-screen for MC4R biased antagonist project (AID 602193).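 Further: signal is single emission at 671 nm which falls as cellular cAMP rises; 0% = forskolin-stimulated wells and 100% = buffer without forskolin.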 As to conditions: parental U2OS, LANCE TR-FRET, at 6.5 µM, stronger effect = higher value. (In TR-FRET formats the signal depends on donor and acceptor labels being close together.)
Broadly, the inhibition is the drop in the measured response relative to a control, in per cent. Consider `Cc1nc2ccccc2c(=O)n1NC(=O)c1ccc(Cl)c([N+](=O)[O-])c1`, for which the inhibition is 18.5% (active).
For `O=C(COC(=O)c1c2c(nc3ccccc13)CCCC2)c1ccc(Br)s1` the value was 4.15%; for `Cc1ccc(S(=O)(=O)N(C)CC(=O)OCC(=O)N2CC(=O)Nc3ccccc32)cc1`, 17.6% (active); for `CC(=O)N1CCN(S(=O)(=O)c2c(F)cc(F)c(Cl)c2F)CC1`, 15.9% (active).
`O=C(NC1=CC(=O)c2ccccc2C1=O)c1ccccc1`: the inhibition was -5.71%.
For `CC1(C)Cc2ccccc2-c2[nH]c(=S)[nH]c(=O)c21` the value was 22.1% (active).
To `O=C(Nc1ccc(F)c([N+](=O)[O-])c1)C1CC(=O)N(Cc2ccccc2)C1` (centres undefined) belongs 8.59%.
To `COc1ccc(-c2n[nH]c(C)c2-c2ccccc2OC)c(O)c1` belongs 4.68%.
Turning to `O=C(OCC(=O)N1CCCCCC1)c1cnc(Cl)c(Cl)c1`, the inhibition is 21.2% (active).
As to `Cc1nnc(N/N=C/C2CC=CCC2)[nH]c1=O` (centres undefined), the inhibition is -2.01%.
For `Cc1ccc(NC(=O)COC(=O)CNC(=O)c2ccc(Cl)cc2Cl)cc1S(=O)(=O)N1CCOCC1` the value was 7.9%; for `COc1ccc(CCNC(=O)COC(=O)c2cnc(Cl)c(Cl)c2)cc1`, 17.2% (active); for `O=C(CSc1nc2ccc(Nc3nc(N4CCOCC4)nc(N4CCOCC4)n3)cc2s1)NCc1ccco1`, -2.96%.
To `Cc1c(Cl)cccc1NC(=O)[C@@]1(CC(=O)O)CC(/C=C/c2ccccc2)=NO1` belongs 0.29%; to `Cc1cccc(OCC(O)Cn2c(N3CCCCC3)nc3c2c(=O)[nH]c(=O)n3C)c1` (centres undefined), 2.12%; to `CCOC(=O)c1c(NC(=O)CCl)sc(C(=O)N(CC)CC)c1C`, 17.7% (active).
`CC(NS(=O)(=O)c1ccc(Br)cc1)C(=O)NCC1CCCO1` (centres undefined): the inhibition is 4.96%.
To `Cc1ccc(NC(=O)C(C)OC(=O)Cc2c[nH]c3ccccc23)cc1S(=O)(=O)N1CCOCC1` (centres undefined) belongs 2.7%; to `Cc1c(CCC(=O)O)c(=O)oc2cc(OCc3ccc(Br)cc3)ccc12`, 2.85%; to `CCOC(=O)c1cc(C)nc(S(C)(=O)=O)c1C#N`, 9.09%.
For `O=C1/C(=C\c2ccc([N+](=O)[O-])cc2)CS(=O)(=O)C/C1=C/c1ccc([N+](=O)[O-])cc1` the value was 26.1% (active).
To `CN(C)C(CNC(=O)CCCOc1ccccc1)c1ccco1` (centres undefined) belongs -0.67%; to `O=C(COC(=O)Cn1cnc2ccccc2c1=O)NCC12CC3CC(CC(C3)C1)C2`, 19% (active); to `COC(=O)c1sc(-c2ccc(C(C)(C)C)cc2)cc1NC(=O)/C=C/C(=O)O`, 1.28%.
As for `C#Cc1cc(N2CCN(C(=O)c3ccoc3)CC2)n2nc(-c3cccc(Cl)c3)cc2n1`, the inhibition is 6.98%.
With `CN(CC(=O)NCCc1ccccn1)S(=O)(=O)c1ccc(Cl)cc1`, the inhibition was -1.11%.
Turning to `Cc1ccc(S(=O)(=O)N(C)CC(=O)OCC(=O)Nc2ccccc2)cc1`, the inhibition was 14.4% (active).
For `COc1ccc(/C=N/OCC(=O)N(Cc2ccccc2)c2ccccc2C(=O)O)cc1` the value was -3.38%; for `COc1ccc(-n2nc(C(=O)Nc3cc(OC)c(OC)c(OC)c3)c3ccccc3c2=O)c(OC)c1`, 6.04%; for `C=Cn1c(C(=O)O)ccc1-c1ccc(OC)cc1`, -3.83%.
For `CC(C)Oc1c(Br)cc(Br)cc1/C=N/NC(N)=S` the value was 19.3% (active); for `O=C(NCCc1c[nH]c2ccccc12)c1cccc(Br)c1`, 2.29%; for `O=C(Cn1nnc2ccccc2c1=O)Nc1cc(C(F)(F)F)ccc1N1CCOCC1`, -0.34%.
To `CC1(C)C(c2cccs2)=[N+]([O-])C2(CCCCC2=O)N1O` (centres undefined) belongs -3.22%.
For `CCCC(C(=O)n1nc(C)cc1C)C(NS(=O)(=O)c1ccc(C)cc1)c1ccccc1` (centres undefined), the inhibition was 3.42%.
To `Cc1ccc(NS(=O)(=O)c2ccc(C)c(NC(=O)COc3ccc4ccccc4c3)c2)c(C)c1` belongs 2.54%; to `COC(=O)[C@H](Cc1ccccc1)NC(=O)[C@@H]1C[C@H]1[C@@H](NC(=O)OCc1ccccc1)c1ccccc1`, 12%; to `Cc1ccc(C(C(=O)NCC2CCCO2)N(C(=O)c2snc(C(N)=O)c2N)c2ccc(C(C)C)cc2)o1` (centres undefined), 0.79%.
To `N#C/C=C1\Sc2ccccc2C(=O)N1CC(=O)N1CCN(S(=O)(=O)c2ccccc2)CC1` belongs 7.11%; to `O=S(=O)(NCc1ccco1)c1cnc(Cl)c(Cl)c1`, 21.1% (active).
For `Cc1ccccc1-c1n[nH]c(=S)n1/N=C/c1ccc(-c2ccccc2Br)o1` the value was 0.55%; for `CCOC(=O)CSc1nc(N2CCOCC2)c2c(c1C#N)CC(C(C)C)OC2` (centres undefined), 3.57%.
Consider `Cc1ccc(S(=O)(=O)CCC(=O)OCC(=O)N(C)Cc2ccccc2)cc1`, for which the inhibition is 1.96%.
`Cc1ccc(NC(=O)c2c(NC(=O)CCC(=O)O)sc3c2CCCCC3)cc1`: the inhibition was 3.65%.
For the compound `COc1cccc(OC)c1C(=O)Nc1c(C(=O)N2CCN(c3ccccn3)CC2)oc2ccccc12`, the inhibition is -1.8%.
For `CCOC(=O)C(C)n1cnc2sc(C)c(C)c2c1=O` (centres undefined) the value was 4.97%.
To `CSc1nnc(NC(=O)c2nc(S(=O)(=O)Cc3ccc(C)cc3)ncc2Cl)s1` belongs 26.5% (active); to `Cc1ccc(-c2nnc(CN3CCN(C)CC3)o2)cc1`, -0.67%.
Turning to `COc1ccc(C(C)C)cc1S(=O)(=O)Nc1ncn[nH]1`, the inhibition is 0.13%.
In the case of `O=C(Nc1nccs1)c1cc(S(=O)(=O)N2CCOCC2)c(Cl)cc1Cl`, the inhibition is 10.5%.
To `O=C(COC(=O)[C@H](Cc1ccccc1)NC(=O)c1cccs1)Nc1cc(F)ccc1F` belongs 13.2% (active).
For `CC(=O)Nc1ccc(Sc2ccccc2C(=O)N2CCCC2)cn1` the value was -1.96%.
For `Cc1ccc(C)c(S(=O)(=O)N2CCN(CC(=O)Nc3ccc([N+](=O)[O-])cc3)CC2)c1` the value was -1.3%; for `O=C(Nc1ccccc1Cl)/C(Cl)=C(\Cl)S(=O)c1ccccc1` (centres undefined), -0.54%.
